The values below come from PubChem BioAssay (NCI).

Holding throughout (experiment): NCI-60 one-dose screen, 48 h (100 = growth as untreated, 0 = no growth, -100 = all killed)
What all share (settings): 10 µM unless noted

Test [1] deals with NCI-H23 lung.
The subject of test [2] is NCI-H226 lung.
Test [3] concerns NCI-H322M lung.
The test system of test [4] is HOP-62 NSCLC.
The subject of test [5] is NCI-H460 lung.
For test [6], the system named is HOP-92 NSCLC.
Test [7] relates to NCI-H522 lung.
For test [8], the system named is A549/ATCC NSCLC.
Test [9] concerns 786-0 renal.
For test [10], the system named is COLO 205 colon.
For test [11], the system named is DU-145 prostate.
In test [12] the test system is K-562 leukemia.
Test [13] relates to MALME-3M melanoma.
The subject of test [14] is MDA-MB-231 breast.
Test [15] has as its system RXF 393 renal.
The test system of test [16] is SF-268 CNS.
In test [17] the test system is SF-295 CNS.
Test [18] relates to SF-539 CNS.
For test [19], the system named is UACC-257 melanoma.
For test [20], the system named is M14 melanoma.

Structures are written as SMILES. About 83,000 compounds went through this panel and 20% of them were active in at least one assay; those are over-represented in the sample as a whole.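 Values shown are percent growth following 48 h exposure of cells in 96-well plates to a single concentration of compound; below 10 was considered active.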 Values without a mark were called inactive. Activity calls are given as the source filed them.

Take `CCCCNC(=O)c1ccc2c(c1)nc(-c1ccccc1)n2C1CCCCC1`: the growth in test [1] is 92.3%; in [2] it was 109%; in test [3], 90.5%; in [4], 77.3%; in test [5], 109%; in [6], 105%. Besides, the growth in [7] is 80.9%; in test [8], 95.9%; in [9], 92.7%; in test [10], 88.9%; in test [11], 103%; in test [12], 75.8%. For the same compound, the growth in test [13] was 100%; in test [14], 96.1%; in test [15] it was 120%; in test [16], 104%; in test [17], 95.4%; in test [18], 105%. The growth in [19] was 109%; in test [20], 89.8%.
Take `COc1cc2ncnc(Nc3ccc(F)c(Cl)c3)c2cc1OCC(=O)N1CCOCC1`: the growth in [1] was 90.7%; in [2], 102%; in test [3], 24.7%; in [4], 98.1%; in test [5] it was 99.5%; in [6], 92.1%. For the same compound, the growth in test [7] is 33%; in test [8], 74.8%; in test [9], 78.5%; in test [10] it was 106%; in [11], 57.3%; in test [12] it was 88.4%. Besides, the growth was 98.2% in test [13]; 108% in [14]; 107% in test [15]; 75.3% in [16]; 90.6% in test [17]; 97.7% in test [18]. Further, the values for the growth in test [19] and in [20] were 106% and 90.4%, respectively.
In the case of `COc1cc([C@@H](CCO)C[C@H](C)c2ccc3ccccc3c2)cc(OC)c1OC`, the growth was 54.6% in test [1]; 56.4% in test [2]; 46.7% in [3]; 40.6% in [4]; 17.3% in [5]; 30.8% in [6]. The growth is -7.95% (active) in test [7]; 46.8% in test [8]; 28% in test [9]; 16.1% in test [10]; 47.1% in [11]; 12.1% in test [12]. In addition, the growth in test [13] is 44.5%; in test [14] it was 43.8%; in test [15] it was 32.3%; in test [16] it was 48.9%; in test [17], 19.6%; in test [18], 9.87% (active). Also, the growth in test [19] is 60.6%; in test [20], 15.5%.
Turning to `Nc1nc(N)c2c(n1)NC(c1cccc(Nc3ccnc4cc(C(F)(F)F)ccc34)c1)CC(c1ccc3c(c1)OCO3)=N2` (stereo not given), the growth was 82.4% in test [1]; 97.7% in test [2]; 96.2% in [3]; 65.7% in [4]; 58.8% in [5]; 54.4% in test [6]. In addition, the growth in test [7] was 42.2%; in test [8], 60.3%; in [9] it was 72.6%; in [10], 66.2%; in [11], 86.9%; in test [12] it was 16.1%. For the same compound, the growth in test [13] is 72.5%; in test [14] it was 86.1%; in test [15] it was 52.2%; in test [16], 68.2%; in test [17], 80%; in [18], 95.4%. Further, the growth is 77.7% in [19] and 67.3% in test [20].
In the case of `N#Cc1c(-c2ccc(Cl)cc2)nc(NN=Cc2ccc[nH]2)nc1N1CCOCC1`, the growth in [1] was 92.4%; in test [2], 61.8%; in test [3] it was 95.4%; in test [4], 41.6%; in test [5] it was 36.7%; in [6], 68.9%. Further, the growth was 8.32% (active) in test [7]; 54.4% in [8]; 23.9% in [9]; 81.6% in [10]; 84.2% in [11]; 44.2% in test [12]. The growth in test [13] is 88.9%; in [14], 79.7%; in test [15], 63.1%; in [16], 46.2%; in test [17], 58.4%; in test [18], 33.4%. Also, the growth in test [19] was 101%; in [20], 105%.
As for `CC1(C)CC(=O)C2=C(C1)C(c1ccc(Cl)cc1)n1ncc(C#N)c1N2` (stereo not given), the growth was 99.6% in test [1]; 94.8% in [2]; 90.9% in test [3]; 104% in test [4]; 106% in [5]; 99.3% in test [6]. Moreover, the growth in test [7] was 85.7%; in [8], 101%; in test [9] it was 98.9%; in test [10] it was 109%; in test [11], 108%; in test [12], 106%. Also, the growth is 102% in [13]; 93.6% in test [14]; 107% in test [15]; 103% in test [16]; 101% in test [17]; 87.6% in [18]. For the same compound, the growth in [19] is 101%; in test [20], 108%.
Regarding `CCN1C(=O)N(c2ccccc2)C2NC(=S)N(/N=C/C=C/c3ccccc3OC)C21` (stereo not given), the growth in test [1] was 39.6%; in test [2], 49.9%; in [3], 41.8%; in test [4], 35.1%; in [5], 3.66% (active); in test [6] it was 43.4%. In addition, the growth is 9.88% (active) in [7]; 24.1% in test [8]; 26% in test [9]; 6.54% (active) in test [10]; 5.45% (active) in test [11]; 9.41% (active) in test [12]. Further, the growth in test [13] was 40.9%; in test [14] it was 16.7%; in [15], 62.2%; in test [16] it was 47.3%; in test [17] it was 14.2%; in test [18] it was -13.3% (active). In addition, the growth in test [19] was 22%; in [20], 11.2%.
As for `COC(=O)[C@]1(C)CCC[C@]2(C)[C@H]3C[C@@H]4[C@H]5[C@@H]6CC/C(=N\OCC/C(N)=N/O)[C@H]5[C@@]3(CC[C@H]21)CC4(C(C)C)O6`, the growth is 73.4% in test [1]; 83.7% in [2]; 82.2% in test [3]; 80.8% in test [4]; 67.5% in [5]; 65% in [6]. The growth was 54.7% in test [7]; 71.8% in test [8]; 86.2% in test [9]; 72.1% in test [10]; 71.5% in test [11]; 79.3% in test [12]. The growth in test [13] was 82.1%; in [14], 61.2%; in test [15] it was 42.5%; in test [16], 72.9%; in test [17], 72.7%; in test [18], 79.2%. For the same compound, the growth is 80.4% in [19] and 72.6% in test [20].
